# Source: PubChem BioAssay (EPA / NIEHS)
# Records with an inconclusive call do not appear. The source made the active and inactive calls. The calls were made as follows: active = hit-call score of the fitted dose curve at least 0.9, where 1 is the maximum; inconclusive = response in the unintended direction; inactive = score below 0.9.
# Read-out: Broad substrate specificity ATP-binding cassette transporter ABCG2 (Homo sapiens) (UniProt Q9UNQ0)
# Test: CLD_ABCG2_6hr: CellzDirect (CLD) Gene Expression Assay for ABC Transporter (ABCG2) at 6 hours (AID 2283660)
# In short: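 ABCG2 mRNA induction measured by qNPA chemiluminescence in human primary hepatocyte cultures, 6 h post-dose. Chemicals tested at several concentrations against a 0.2% DMSO vehicle; positive-direction fit relative to DMSO.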
# Chain of Broad substrate specificity ATP-binding cassette transporter ABCG2 (Homo sapiens) (Q9UNQ0 whole entry, looked up): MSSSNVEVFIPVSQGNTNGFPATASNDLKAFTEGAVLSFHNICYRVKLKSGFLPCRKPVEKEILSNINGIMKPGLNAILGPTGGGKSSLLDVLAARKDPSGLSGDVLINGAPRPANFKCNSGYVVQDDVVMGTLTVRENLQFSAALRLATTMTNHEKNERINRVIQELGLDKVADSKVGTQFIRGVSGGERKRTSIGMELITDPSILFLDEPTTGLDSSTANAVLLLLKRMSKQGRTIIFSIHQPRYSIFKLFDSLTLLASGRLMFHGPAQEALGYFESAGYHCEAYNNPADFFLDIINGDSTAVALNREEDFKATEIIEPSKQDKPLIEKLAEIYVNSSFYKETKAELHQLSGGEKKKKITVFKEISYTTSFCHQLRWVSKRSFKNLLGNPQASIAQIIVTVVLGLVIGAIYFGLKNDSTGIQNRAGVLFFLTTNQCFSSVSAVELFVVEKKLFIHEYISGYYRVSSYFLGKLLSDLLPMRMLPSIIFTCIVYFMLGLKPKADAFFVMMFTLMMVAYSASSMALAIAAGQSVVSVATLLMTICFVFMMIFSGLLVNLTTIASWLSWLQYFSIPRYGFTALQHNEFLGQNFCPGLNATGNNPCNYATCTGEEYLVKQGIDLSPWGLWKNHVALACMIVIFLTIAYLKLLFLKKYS
row,Compound,outcome
1,N#CN,inactive
2,CCC(C)(C)C(=O)OC1=C(c2ccc(Cl)cc2Cl)C(=O)OC12CCCCC2,inactive
3,OCCOc1ccccc1,inactive
4,O=C(O)COc1ccc(Cl)cc1Cl,inactive
5,CNC(=O)Oc1cccc(N=CN(C)C)c1,inactive

# Read-out: xenobiotic metabolism (CYP1A1), CYP1A1 (gene 1543)
# Test: CLD_CYP1A1_6hr: CellzDirect (CLD) Gene Expression Assay for xenobiotic metabolism (CYP1A1) at 6 hours (AID 2283661);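 as to AC50: potency for transcript induction above DMSO vehicle baseline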
# In short: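 Read-out 6 h post-dose: qNPA chemiluminescent quantitation of transcript induction against 0.2% DMSO. Cells were cultured primary human hepatocytes from two separate donor preparations; phase-contrast morphology annotated apparent cytotoxicity.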
Compound,outcome,AC50
CNC(=O)/C=C(\C)OP(=O)(OC)OC,inactive,
CCOCN(C(=O)CCl)c1c(C)cccc1CC,inactive,
Oc1ccc(Cl)cc1Cc1ccccc1,inactive,
CC(C)N(C(=O)COc1nnc(C(F)(F)F)s1)c1ccc(F)cc1,inactive,
CCCN(CCC)c1c([N+](=O)[O-])cc(C(F)(F)F)cc1[N+](=O)[O-],,3.69 µM (active)
CNC(=O)Oc1cccc(N=CN(C)C)c1,inactive,

# System: Thyroperoxidase (TPO), gene 54314
# Test: CCTE_Simmons_AUR_rTPO: CCTE's Amplex UltraRed Assay for Thyroperoxidase (TPO) Inhibition, Simmons Lab (AID 2283662);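 as to AC50: potency for loss of signal meaning inhibition of peroxidase activity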
# In short: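 Endpoint is decreased Amplex UltraRed fluorescence after a 30-min, 37C reaction of rat thyroid microsomes with 300 uM H2O2. Eight test concentrations (5 nM–87.5 uM final) in 0.5% DMSO, three biological replicates each.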
Compound,AC50,outcome
COP(=S)(OC)Oc1ccc([N+](=O)[O-])cc1,4.82 µM (active),
O=C1c2ccccc2C(=O)N1SC(Cl)(Cl)Cl,27.3 µM (active),
CN1CSC(=S)N(C)C1,6.52 µM (active),
CNC(=O)/C=C(\C)OP(=O)(OC)OC,39.1 µM (active),
COP(=O)(OC)OC=C(Cl)Cl,21 µM (active),
Oc1ccc(Cl)cc1Cc1ccccc1,12.7 µM (active),
CC(C)N(C(=O)COc1nnc(C(F)(F)F)s1)c1ccc(F)cc1,,inactive
CC1(c2ccc(Oc3ccccc3)cc2)OC(=O)N(Nc2ccccc2)C1=O (configuration not stated),2.45 µM (active),
N#CN,2.93 µM (active),
CNC(=O)Oc1cccc(N=CN(C)C)c1,19.8 µM (active),

# Read-out: xenobiotic metabolism (CYP2C9), CYP2C9 (gene 1559)
# Test: CLD_CYP2C9_6hr: CellzDirect (CLD) Gene Expression Assay for xenobiotic metabolism (CYP2C9) at 6 hours (AID 2283664)
# In short: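 Readout is qNPA chemiluminescence of CYP2C9 mRNA, taken 6 h after dosing of cultured human liver primary cells at several concentrations. Activity is the increase over 0.2% DMSO baseline. Morphology-based cytotoxicity flagged yes/no.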
row,Compound,outcome
1,CCC(C)(NC(=O)c1cc(Cl)c(C)c(Cl)c1)C(=O)CCl (configuration not stated),inactive
2,COC(=O)c1ccccc1S(=O)(=O)NC(=O)N(C)c1nc(C)nc(OC)n1,inactive
3,CNC(=O)Oc1ccccc1OC(C)C,inactive
4,COC(=O)c1ccccc1CS(=O)(=O)NC(=O)Nc1nc(OC)cc(OC)n1,inactive
5,C[C@H]1[C@H](c2ccc(Cl)cc2)SC(=O)N1C(=O)NC1CCCCC1,inactive
6,CCc1ccc(C(=O)NN(C(=O)c2cc(C)cc(C)c2)C(C)(C)C)cc1,inactive
7,COc1cc(OC)nc(NC(=O)NS(=O)(=O)c2cc(NC=O)ccc2C(=O)N(C)C)n1,inactive
8,O=C(O)CCCOc1ccc(Cl)cc1Cl,inactive
9,O=[N+]([O-])/N=C1\NCCN1Cc1ccc(Cl)nc1,inactive
10,CC1(c2ccc(Oc3ccccc3)cc2)OC(=O)N(Nc2ccccc2)C1=O (configuration not stated),inactive
11,OCCOc1ccccc1,inactive
12,O=C(O)COc1ccc(Cl)cc1Cl,inactive

# Read-out: alkyl and aryl transferase (GSTA2), GSTA2 (gene 2939)
# Test: CLD_GSTA2_6hr: CellzDirect (CLD) Gene Expression Assay for alkyl and aryl transferase (GSTA2) at 6 hours (AID 2283666)
# In short: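 GSTA2 transcript induction at 6 h, quantified by nuclease protection (qNPA) with chemiluminescent detection, in human liver primary hepatocytes exposed to several compound concentrations with 0.2% DMSO as baseline; phase-contrast morphology annotated apparent cytotoxicity.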
row,Compound,outcome
1,CCC(C)(NC(=O)c1cc(Cl)c(C)c(Cl)c1)C(=O)CCl (configuration not stated),inactive
2,COC(=O)c1ccccc1S(=O)(=O)NC(=O)N(C)c1nc(C)nc(OC)n1,inactive
3,Clc1ccccc1-c1nnc(-c2ccccc2Cl)nn1,inactive
4,COC(=O)c1ccccc1CS(=O)(=O)NC(=O)Nc1nc(OC)cc(OC)n1,inactive
5,CN1CSC(=S)N(C)C1,inactive
6,C[C@H]1[C@H](c2ccc(Cl)cc2)SC(=O)N1C(=O)NC1CCCCC1,inactive
7,CCc1ccc(C(=O)NN(C(=O)c2cc(C)cc(C)c2)C(C)(C)C)cc1,inactive
8,CCOCN(C(=O)CCl)c1c(C)cccc1CC,inactive
9,O=C(O)CCCOc1ccc(Cl)cc1Cl,inactive
10,O=[N+]([O-])/N=C1\NCCN1Cc1ccc(Cl)nc1,inactive
11,Oc1ccc(Cl)cc1Cc1ccccc1,inactive
12,CCCN(CCC)c1c([N+](=O)[O-])cc(C(F)(F)F)cc1[N+](=O)[O-],inactive
13,CC1(c2ccc(Oc3ccccc3)cc2)OC(=O)N(Nc2ccccc2)C1=O (configuration not stated),inactive
14,N#CN,inactive
15,CCC(C)(C)C(=O)OC1=C(c2ccc(Cl)cc2Cl)C(=O)OC12CCCCC2,inactive
16,OCCOc1ccccc1,inactive
17,O=C(O)COc1ccc(Cl)cc1Cl,inactive
18,CNC(=O)Oc1cccc(N=CN(C)C)c1,inactive

# Read-out: organic anion transporter (SLCO1B1), SLCO1B1 (gene 10599)
# Test: CLD_SLCO1B1_6hr: CellzDirect (CLD) Gene Expression Assay for organic anion transporter (SLCO1B1) at 6 hours (AID 2283668);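 also: active means mRNA induction above DMSO baseline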
# In short: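 SLCO1B1 mRNA induction measured 6 h after dosing by quantitative nuclease protection with chemiluminescent read-out, in human primary hepatocyte cultures given chemicals at several concentrations (vehicle 0.2% DMSO). Increase over DMSO baseline fitted; morphology-based cytotoxicity annotated yes/no.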
row,Compound,outcome
1,COP(=S)(OC)Oc1ccc([N+](=O)[O-])cc1,inactive
2,O=C(O)C(F)(F)C(F)(F)C(F)(F)C(F)(F)C(F)(F)C(F)(F)C(F)(F)F,inactive
3,CCC(C)(NC(=O)c1cc(Cl)c(C)c(Cl)c1)C(=O)CCl (configuration not stated),inactive
4,COC(=O)c1ccccc1S(=O)(=O)NC(=O)N(C)c1nc(C)nc(OC)n1,inactive
5,O=C1c2ccccc2C(=O)N1SC(Cl)(Cl)Cl,inactive
6,CNC(=O)Oc1ccccc1OC(C)C,inactive
7,CN1CSC(=S)N(C)C1,inactive
8,CNC(=O)/C=C(\C)OP(=O)(OC)OC,inactive
9,CCc1ccc(C(=O)NN(C(=O)c2cc(C)cc(C)c2)C(C)(C)C)cc1,inactive
10,CCOCN(C(=O)CCl)c1c(C)cccc1CC,inactive
11,COc1cc(OC)nc(NC(=O)NS(=O)(=O)c2cc(NC=O)ccc2C(=O)N(C)C)n1,inactive
12,O=C(O)CCCOc1ccc(Cl)cc1Cl,inactive
13,O=[N+]([O-])/N=C1\NCCN1Cc1ccc(Cl)nc1,inactive
14,CC(C)N(C(=O)COc1nnc(C(F)(F)F)s1)c1ccc(F)cc1,inactive
15,CC1(c2ccc(Oc3ccccc3)cc2)OC(=O)N(Nc2ccccc2)C1=O (configuration not stated),inactive
16,N#CN,inactive
